Measured values: the supplement of paper PMC9942566
± gives the standard deviation of the averaged measurements.

These molecules were tested on Serratia marcescens K904 PosmB-luxCDABE reporter (pMQ747) (assay: PosmB-lux reporter fold induction (RLU/OD600 relative to no-compound control), highest over Biolog concentrations; higher = stronger reporter activation). Conditions: ΔrcsB mutant CMS5177; 4 h.
Experimental: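 Serratia marcescens K904 (wild type) or its isogenic ΔrcsB mutant, carrying the Rcs-dependent PosmB-luxCDABE reporter plasmid pMQ747, was grown in LB at OD600 0.1 in Biolog Phenotype MicroArray plates PM11-20 for 4 h at 30-32°C. Each compound is present at 3-4 proprietary concentrations (not stated); per the Fig. S1 legend the value given is the highest fold over those wells. Three independent trials.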

`Cc1nnc(SCC2=C(C(=O)O)N3C(=O)[C@@H](NC(=O)Cn4cnnn4)[C@H]3SC2)s1` [Cefazolin] (Biolog plate: PM11, well positions: E1-4) and `Cn1nnnc1SCC1=C(C(=O)O)N2C(=O)[C@@H](NC(=O)[C@H](OC=O)c3ccccc3)[C@H]2SC1` [cefamandole nafate] (Biolog plate: PM17, well positions: G5-8) are within error of each other in “PosmB-lux reporter fold induction” value: 1.12 ± 0.15 for the first, 1.52 ± 0.36 for the second.

`O=C1C=C(O)C(=O)c2ccccc21` [lawsone] (Biolog plate: PM19, well positions: E9-12) and `O=c1ccc2ccc(O)cc2o1` [umbelliferone] (Biolog plate: PM19, well positions: C5-8) are within error of each other in “PosmB-lux reporter fold induction” value: 1.14 ± 0.35 for the first, 0.964 ± 0.57 for the second.

`Cc1ncc([N+](=O)[O-])n1CC(O)CCl` (stereo not given) [ornidazole] (Biolog plate: PM20, well positions: C9-12) and `CCS(=O)(=O)CCn1c([N+](=O)[O-])cnc1C` [tinidazole] (Biolog plate: PM18, well positions: F5-8) are within error of each other in “PosmB-lux reporter fold induction” value: 1.59 ± 0.49 for the first, 1 ± 0.3 for the second.

`O=C1OC(CN2CCOCC2)CN1/N=C/c1ccc([N+](=O)[O-])o1` (stereo not given) [Furaltadone] (Biolog plate: PM14, well positions: A5-8) and `CC(=O)OCC1=C(C(=O)O)N2C(=O)[C@@H](NC(=O)Cc3cccs3)[C@H]2SC1` [Cephalothin] (Biolog plate: PM11, well positions: H1-4) are within error of each other in “PosmB-lux reporter fold induction” value: 1.51 ± 0.47 for the first, 1.37 ± 0.15 for the second.

`CO/N=C(\C(=O)N[C@@H]1C(=O)N2C(C(=O)O)=C(CSc3nc(=O)c(O)nn3C)CS[C@H]12)c1csc(N)n1` [Ceftriaxone] (Biolog plate: PM11, well positions: G1-4) and `CO[C@@]1(NC(=O)C(C(=O)O)c2ccc(O)cc2)C(=O)N2C(C(=O)O)=C(CSc3nnnn3C)CO[C@@H]21` (stereo not given in full) [Moxalactam] (Biolog plate: PM13, well positions: H5-8) are within error of each other in “PosmB-lux reporter fold induction” value: 1.12 ± 0.14 for the first, 1.94 ± 0.81 for the second.

First: CC[C@H]1OC(=O)[C@H](C)[C@@H](O[C@H]2C[C@@](C)(OC)[C@@H](O)[C@H](C)O2)[C@H](C)[C@@H](O[C@@H]2O[C@H](C)C[C@H](N(C)C)[C@H]2O)[C@](C)(O)C[C@@H](C)C(=O)[C@H](C)[C@@H](O)[C@]1(C)O [Erythromycin] (Biolog plate: PM11, well positions: F5-8)
Second: CO[C@H]1C[C@H](O[C@H]2[C@H](C)[C@@H](O[C@@H]3O[C@H](C)C[C@H](N(C)C)[C@H]3O)[C@@H](C)C[C@@]3(CO3)C(=O)[C@H](C)[C@@H](O)[C@@H](C)[C@@H](C)OC(=O)[C@@H]2C)O[C@@H](C)[C@@H]1O [Oleandomycin] (Biolog plate: PM15, well positions: F5-8)
The “PosmB-lux reporter fold induction” value of the first is lower: 1.46 ± 0.041 for the first, 2.18 ± 0.57 for the second.

`CCOc1ccc2ccccc2c1C(=O)N[C@@H]1C(=O)N2[C@@H]1SC(C)(C)[C@@H]2C(=O)O` [Nafcillin] (Biolog plate: PM11, well positions: D9-12) and `CC(Oc1ccccc1)C(=O)N[C@@H]1C(=O)N2[C@@H]1SC(C)(C)[C@@H]2C(=O)O` (stereo not given in full) [phenethicillin] (Biolog plate: PM19, well positions: F1-4) are within error of each other in “PosmB-lux reporter fold induction” value: 1.05 ± 0.14 for the first, 1.15 ± 0.37 for the second.

`CCN1CCN(C(=O)N[C@@H](C(=O)N[C@@H]2C(=O)N3[C@@H]2SC(C)(C)[C@@H]3C(=O)O)c2ccccc2)C(=O)C1=O` [Piperacillin] (Biolog plate: PM14, well positions: F5-8) and `CC1(C)S[C@@H]2[C@H](NC(=O)C(C(=O)O)c3ccccc3)C(=O)N2[C@H]1C(=O)O` (stereo not given in full) [Carbenicillin] (Biolog plate: PM12, well positions: A9-12) are within error of each other in “PosmB-lux reporter fold induction” value: 1.2 ± 0.13 for the first, 1.03 ± 0.29 for the second.

First: O=c1c(O)c(-c2cc(O)c(O)c(O)c2)oc2cc(O)cc(O)c12 [myricetin] (Biolog plate: PM18, well positions: G9-12)
Second: C[C@H]1c2cccc(O)c2C(=O)C2=C(O)[C@]3(O)C(=O)C(C(N)=O)=C(O)[C@@H](N(C)C)[C@@H]3[C@@H](O)[C@@H]21 [Doxycycline] (Biolog plate: PM13, well positions: C5-8)
The “PosmB-lux reporter fold induction” value of the first is lower: 0.868 ± 0.31 for the first, 1.91 ± 0.69 for the second.

Compared with `C1COCCOCCOCCOCCOCCO1` [18-crown-6 ether] (Biolog plate: PM20, well positions: D9-12), `CO[C@@H]1[C@@H](O[C@@H]2O[C@H](C)[C@@H](O[C@H]3C[C@@](C)(O)[C@@H](OC(=O)CC(C)C)[C@H](C)O3)[C@H](N(C)C)[C@H]2O)[C@@H](CC=O)C[C@@H](C)[C@@H](O)/C=C/C=C/C[C@@H](C)OC(=O)C[C@H]1OC(C)=O` [josamycin] (Biolog plate: PM19, well positions: A2-4) is higher in “PosmB-lux reporter fold induction” value: 1.53 ± 0.55 for the first, 9.66 ± 6.6 for the second.

`[Cl][Fe]([Cl])[Cl]` [ferric chloride] (Biolog plate: PM16, well positions: G5-8) and `[Cl][Mn][Cl]` [Manganese chloride] (Biolog plate: PM13, well positions: G5-8) are within error of each other in “PosmB-lux reporter fold induction” value: 1.47 ± 0.36 for the first, 1.41 ± 0.043 for the second.

`c1ccc(-c2ccccn2)nc1` [2,2'-Dipyridyl] (Biolog plate: PM13, well positions: B5-8) and `O=C(O)/C=C/c1ccccc1` [cinnamic acid] (Biolog plate: PM19, well positions: C9-12) are within error of each other in “PosmB-lux reporter fold induction” value: 1.71 ± 1.3 for the first, 1.17 ± 0.32 for the second.

Going from `O=[N+]([O-])c1ccc(-[n+]2nc(-c3ccccc3)nn2-c2ccc(I)cc2)cc1` [iodonitro tetrazolium violet] (Biolog plate: PM19, well positions: D5-8) to `CSc1ccc2c(c1)N(CCC1CCCCN1C)c1ccccc1S2` (stereo not given) [thioridazine] (Biolog plate: PM20, well positions: C1-4), the “PosmB-lux reporter fold induction” value rises from 0.242 ± 0.11 to 1.11 ± 0.088.

`C[C@H]1O[C@@H](n2cc(F)c(=O)[nH]c2=O)[C@H](O)[C@@H]1O` [5-fluoro-5'-deoxyuridine] (Biolog plate: PM18, well positions: H1-4) and `Nc1ncn([C@@H]2O[C@H](CO)[C@@H](O)[C@H]2O)c(=O)n1` [5-azacytidine] (Biolog plate: PM16, well positions: E5-8) are within error of each other in “PosmB-lux reporter fold induction” value: 1.75 ± 0.72 for the first, 2.23 ± 0.64 for the second.

Compared with `CCn1cc(C(=O)O)c(=O)c2cc(F)c(N3CCNCC3)cc21` [norfloxacin] (Biolog plate: PM16, well positions: B1-4), `Cn1cnc([N+](=O)[O-])c1Sc1ncnc2[nH]cnc12` [azathioprine] (Biolog plate: PM18, well positions: B9-12) is lower in “PosmB-lux reporter fold induction” value: 1.91 ± 0.65 for the first, 0.729 ± 0.15 for the second.

First: CC(C)c1nc2nc(N)nc(N)c2nc1C(C)C [2,4-Diamino-6,7-diisopropyl-pteridine] (Biolog plate: PM12, well positions: E1-4)
Second: CC(C)NCC(O)COc1cccc2ccccc12 (racemic) [D,L-propranolol] (Biolog plate: PM20, well positions: B5-8)
The “PosmB-lux reporter fold induction” value of the first is higher: 2.91 ± 0.33 for the first, 1.24 ± 0.19 for the second.

`Oc1c(I)cc(Cl)c2cccnc12` [5-chloro-7-iodo-8-hydroxy-quinoline] (Biolog plate: PM16, well positions: A9-12) and `Oc1c(Cl)cc(Cl)c2cccnc12` [5,7-Dichloro-8-hydroxyquinoline] (Biolog plate: PM15, well positions: C1-4) are within error of each other in “PosmB-lux reporter fold induction” value: 1.51 ± 0.53 for the first, 1.43 ± 0.18 for the second.

First: NC(=O)NO [Hydroxyurea] (Biolog plate: PM15, well positions: H5-8)
Second: O=[Si](O)O [sodium metasilicate] (Biolog plate: PM18, well positions: E1-4)
The “PosmB-lux reporter fold induction” value of the first is higher: 13.9 ± 5.4 for the first, 0.928 ± 0.32 for the second.

`Cc1cc(N)c2ccccc2[n+]1CCCCCCCCCC[n+]1c(C)cc(N)c2ccccc21` [Dequalinium chloride] (Biolog plate: PM13, well positions: A5-8) and `N=C(NCCCCCCNC(=N)NC(=N)Nc1ccc(Cl)cc1)NC(=N)Nc1ccc(Cl)cc1` [chlorhexidine] (Biolog plate: PM19, well positions: C1-4) are within error of each other in “PosmB-lux reporter fold induction” value: 1.05 ± 0.21 for the first, 1.19 ± 0.57 for the second.

`O.O=S(=O)([O-])[O-].O=S(=O)([O-])[O-].O=S(=O)([O-])[O-].[Al+3].[Al+3]` [aluminum sulfate] (Biolog plate: PM16, well positions: F9-12) and `[Na+].[Na+].[O]=[W](=[O])([O-])[O-]` [sodium tungstate] (Biolog plate: PM17, well positions: E9-12) are within error of each other in “PosmB-lux reporter fold induction” value: 1.54 ± 0.56 for the first, 0.99 ± 0.14 for the second.
